Screen size: about 2,400 compounds; about 360 (15%) were called active.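 The calls were made as follows: active = viability falls under 70% at one or more tested concentrations, taken as toxicity; inactive = viability stays over 70% at every dose.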 Only a sample is shown. Results with a measured potency or affinity are listed apart.
Experiment: HeLa cell cytotoxicity, dose response, cytotoxicity control for MgcRacGAP inhibitor project (AID 624300)
Conditions: CellTiter-Glo luminescence, 24 h; series mostly up to 100 µM

SMILES | outcome
COC(=O)CC1SC(=O)NC1=Nc1ccc(O)cc1 (centres undefined) | inactive
S=c1[nH]c2ccccc2n2c(=S)[nH]nc12 | inactive
O=C(CNC(=O)c1cccs1)N/N=C/c1ccc(O)cc1O | inactive
COc1ccc(N2CCN(C(CNS(=O)(=O)c3cccs3)c3cccnc3)CC2)cc1 (centres undefined) | inactive
O=C1Nc2ccccc2C1=Nc1ccc2[nH]c3ccccc3c2c1 | inactive
COc1ccc(CN(C)CC(=O)Nc2ccc(Cl)cc2C(F)(F)F)c(OC)c1 | inactive
O=S(=O)(O)c1cc(O)c2ccc(Nc3ccccc3)cc2c1 | inactive
O=S(=O)(O)c1ccc(O)c2cc(Nc3ccccc3)ccc12 | inactive
CCOc1ccccc1Oc1cn[nH]c1-c1ccc(O)cc1O | inactive
COc1cc(CNc2ccc3[nH]c(=O)[nH]c3c2)ccc1OCc1cccc(C)c1 | inactive
O=C1/C(=C/c2ccc(O)c(O)c2)Oc2cc(O)ccc21 | inactive
O=C1ON=C(c2ccccc2)/C1=C/c1ccco1 | inactive
COc1cc(/C=C2/C(=O)NN(c3ccc(Cl)cc3)C2=O)cc(Br)c1O | inactive
CCOc1cc(/C=N/NC(=O)c2c(-c3ccccc3)noc2C)ccc1O | inactive
COC(=O)C1=C(O)/C(=C\c2ccc(O)c(OC)c2)N=C1C | inactive
COc1cc(/C=C2\Oc3cc(O)ccc3C2=O)ccc1O | inactive
O=[N+]([O-])c1cccc(S(=O)(=O)N/N=C/c2ccc(O)cc2)c1 | inactive
COc1cc(/C=C/CN2CCC(Oc3ccc(C(=O)N4CCCC4)cc3)CC2)ccc1O | inactive
Nc1ccc(N2CCN(c3ccc(F)cc3)CC2)cc1 | inactive
c1ccc(CNc2ccc(N3CCOCC3)cc2)cc1 | inactive
COc1ncnc2c1ncn2CCCNc1ccc(C)c(C)c1 | inactive
C/C(=N\Nc1nc2ccccc2[nH]1)c1cccs1 | inactive
Cc1[nH]c2ccccc2c1/C=N/Nc1nncn1N | inactive
Cc1cc(C)nc(N/N=C/c2c[nH]c3ccccc23)n1 | inactive
O=C(O)c1ccc(N/N=C/c2c[nH]c3ccccc23)cc1 | inactive

SMILES | outcome
O=c1cc(CN2CCOCC2)c2ccc(O)c(O)c2o1 | inactive
COc1cc(/C=N/NC(=O)Cn2nnc3ccccc32)ccc1O | inactive
O=C(Nc1ccc(O)cc1)c1cc2ccccc2c(=O)s1 | inactive
CC[N+](CC)(CC)CCCCOc1ccc2c(c1)C(=O)c1cc(OCCCC[N+](CC)(CC)CC)ccc1-2 | inactive
FC(F)(F)c1cccc(N2CCC(N=CN3CCCCCC3)=N2)c1 | inactive
Oc1ccc(C=NNc2ccccn2)c(O)c1 | inactive
Oc1ccc(/C=N/Nc2ccc(C(F)(F)F)cn2)cc1 | inactive
Nc1ccc(Nc2ccccc2)c(Cl)c1 | inactive
Oc1cccc(Nc2ccccc2)c1 | inactive
CCOc1cc(/C=N/NC(=O)c2ccc(NC(=O)C3CC3)cc2)ccc1O | inactive
O=C(CCN1CCCCCC1)Nc1ccc2c(c1)OCCO2 | inactive
C/C(CC(=O)Nc1ccc(N(C)C)cc1)=N\NC(=O)c1ccc([N+](=O)[O-])cc1 | inactive
O=C(Nc1ccc(O)cc1)c1cccc(Oc2ccc([N+](=O)[O-])cc2)c1 | inactive
O=C(CNC(=O)c1ccco1)N/N=C/c1ccc(O)cc1O | inactive
Cc1ccc(OC(=S)Nc2ccc(O)cc2)cc1 | inactive
Cc1ccsc1/C=N/Nc1nc2ccccc2[nH]1 | inactive
COc1cc(/C=N/NC(=O)c2cc3ccccc3[nH]2)ccc1O | inactive
COc1ccc(/C=N/Nc2nc3ccccc3s2)cc1O | inactive
COc1cc(/C=N/Nc2nc(C)cc(=O)[nH]2)ccc1O | inactive
CCC(=Nc1ccc(N)cc1)C1=C(O)C(C(=O)OC)C(C)(C)CC1=O (centres undefined) | inactive
COc1ccc(OC)c(CN2CCN(Cc3ccc(OC)c(OC)c3OC)CC2)c1 | inactive
CC1CC(C)(C)N(C(=O)CN2CCN(C)CC2)c2ccccc21 (centres undefined) | inactive
COc1ccccc1-n1c(=O)c2c3c(sc2n2c(=S)[nH]nc12)CCC3 | inactive
Oc1ccc(/C=N/Nc2ncnc3c2ncn3Cc2ccccc2)cc1O | inactive
O=[N+]([O-])c1cccc(CN2CCN(c3cccc4[nH]ccc34)CC2)c1 | inactive

SMILES | outcome
COc1ccccc1/C=C(/C(=O)OCC(=O)Nc1ccc(N(C)C)cc1)c1ccccc1 | inactive
COc1ccc(S(=O)(=O)N2CCC(N3CCN(c4ccccc4OC)CC3)CC2)cc1 | inactive
Cc1cccc(CN2CCN(Cc3ccco3)CC2)c1 | inactive
Nc1[nH]c2cc([N+](=O)[O-])ccc2c1-c1ccccn1 | inactive
COc1ccc(NCc2cc3ccccc3[nH]c2=O)cc1 | inactive
CN(C)c1ccc(NC(=O)COC(=O)CNC(=O)c2cccs2)cc1 | inactive
Cc1cc(OCCCN2CCN(Cc3ccccc3)CC2)ccc1[N+](=O)[O-] | inactive
Cc1c(N=C2NC(=O)/C(=C/c3ccc(O)cc3)S2)c(=O)n(-c2ccccc2)n1C | inactive
O=C(CSc1ccc2ccccc2n1)N/N=C/c1ccc(O)cc1 | inactive
O=C(CCN1CCN(C(c2ccccc2)c2ccccc2)CC1)N/N=C/c1ccc(O)cc1 | inactive
CCCOC(=O)c1ccc(O)c(OC)c1 | inactive
COc1ccc(NC(C)c2cc(Cl)ccc2O)cc1 (centres undefined) | inactive
O=C(C1CCN(Cc2cc(Cl)ccc2O)CC1)N1CCN(Cc2ccccc2)CC1 | inactive
COc1ccc(/C=C2\C(=O)NC(=O)c3ccccc32)cc1OC | inactive
COc1cccc(CNc2ccc(N3CCC(C)CC3)cc2)c1OC | inactive
COc1cc(/C=N/NC(=O)/C(=C\c2ccc3c(c2)OCO3)NC(=O)c2ccccc2)ccc1O | inactive
COc1ccc(C(=O)N/N=C/c2ccc(N3CCOCC3)s2)cc1OC | inactive
COc1cc(/C=N/NC(=O)C(=O)NCC2CCCO2)ccc1O (centres undefined) | inactive
Cc1cc(C)c(S(=O)(=O)Nc2ccc(O)cc2)c(C)c1 | inactive
COc1ccc(NC(=S)Nc2cccc3ccccc23)cc1OC | inactive
O=C(Nc1ccccn1)c1ccc2ccccc2c1O | inactive
O=C(Nc1ccc(O)cc1)c1ccc(C(=O)c2ccccc2)o1 | inactive
CCCCNc1nc(=S)[nH]c2cc(OC)c(OC)cc12 | inactive
COc1ccc(CCNc2nc(=S)[nH]c3cc(OC)c(OC)cc23)cc1OC | inactive

Reference: PubChem BioAssay AID624300 (Southern Research Specialized Biocontainment Screening …, 2012)
